Assays:
Assay in all cases: DAPPL (digital affinity profiling via proximity ligation, sequencing); 10 mM Tris-HCl pH 7.5, 50 mM NaCl, 1 mM DTT, 4% glycerol, room temperature, 30 min; GST-TFs on glutathione beads, 16-mer random dsDNA library, 0.1% formaldehyde crosslink after washing; high values mean tight binding
Conditions in all cases: protein: recombinant; tags: N-terminal GST; dsDNA, one strand shown
FLI1 = molecular target: T1, FLI1 (Homo sapiens, UniProt Q01543 1-452)
T1 sequence: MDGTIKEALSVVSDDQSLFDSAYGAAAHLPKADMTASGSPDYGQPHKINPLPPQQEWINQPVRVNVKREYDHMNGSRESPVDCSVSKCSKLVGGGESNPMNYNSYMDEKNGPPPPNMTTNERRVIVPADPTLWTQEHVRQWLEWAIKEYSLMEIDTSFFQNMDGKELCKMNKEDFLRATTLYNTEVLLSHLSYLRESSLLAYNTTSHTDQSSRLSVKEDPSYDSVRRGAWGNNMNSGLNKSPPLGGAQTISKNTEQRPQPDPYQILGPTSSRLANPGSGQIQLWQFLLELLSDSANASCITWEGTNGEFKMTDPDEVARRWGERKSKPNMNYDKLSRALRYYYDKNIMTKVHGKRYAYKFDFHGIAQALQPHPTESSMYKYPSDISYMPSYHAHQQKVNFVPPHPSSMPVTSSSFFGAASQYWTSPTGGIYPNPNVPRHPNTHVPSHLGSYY
Method in brief: (§1)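 Binding signal is defined as a hexamer's read frequency for one factor over its frequency for the tag-only sample. To obtain reads, GST-fused human transcription factors were expressed in yeast, captured on glutathione beads, barcoded with DNA and pooled with that sample. Pools met 200 nmole of a 16-mer random double-stranded DNA library in Tris/NaCl/DTT/glycerol buffer for 30 min at room temperature before washing, 0.1% formaldehyde crosslinking, proximity ligation (BsaI/T4 ligase, 1 h, 37 °C), PCR and Illumina NextSeq500 sequencing.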

ELK1 = molecular target: T2, ELK1 (Homo sapiens, UniProt P19419 1-428)
T2 sequence: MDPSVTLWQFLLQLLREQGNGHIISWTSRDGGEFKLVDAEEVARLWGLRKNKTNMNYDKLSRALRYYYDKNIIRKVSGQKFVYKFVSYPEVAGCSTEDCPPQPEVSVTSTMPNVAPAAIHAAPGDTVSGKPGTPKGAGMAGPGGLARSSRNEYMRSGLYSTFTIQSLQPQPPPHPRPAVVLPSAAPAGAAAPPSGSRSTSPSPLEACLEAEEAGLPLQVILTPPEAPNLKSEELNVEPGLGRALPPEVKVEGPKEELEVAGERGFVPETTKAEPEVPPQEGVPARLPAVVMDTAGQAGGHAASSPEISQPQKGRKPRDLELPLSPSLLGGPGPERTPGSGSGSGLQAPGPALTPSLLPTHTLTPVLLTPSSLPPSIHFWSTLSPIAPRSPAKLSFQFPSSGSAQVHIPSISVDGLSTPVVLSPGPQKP
Method in brief: as §1

GABPA = molecular target: T3, GABPA (Homo sapiens, UniProt Q06546 1-454)
T3 sequence: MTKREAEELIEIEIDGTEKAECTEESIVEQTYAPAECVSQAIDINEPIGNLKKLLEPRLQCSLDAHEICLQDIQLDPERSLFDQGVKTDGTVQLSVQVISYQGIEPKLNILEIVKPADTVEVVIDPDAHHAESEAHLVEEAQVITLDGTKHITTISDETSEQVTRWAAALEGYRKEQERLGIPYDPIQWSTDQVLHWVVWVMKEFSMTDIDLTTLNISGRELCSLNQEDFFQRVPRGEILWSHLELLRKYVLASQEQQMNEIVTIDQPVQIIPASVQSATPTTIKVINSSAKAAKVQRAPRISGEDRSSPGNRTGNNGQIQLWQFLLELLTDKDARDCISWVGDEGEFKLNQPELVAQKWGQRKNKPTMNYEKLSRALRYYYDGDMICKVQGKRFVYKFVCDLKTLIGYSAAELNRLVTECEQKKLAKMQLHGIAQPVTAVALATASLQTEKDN
Method in brief: as §1

ERG = molecular target: T4, ERG (Homo sapiens, UniProt P11308 1-479)
T4 sequence: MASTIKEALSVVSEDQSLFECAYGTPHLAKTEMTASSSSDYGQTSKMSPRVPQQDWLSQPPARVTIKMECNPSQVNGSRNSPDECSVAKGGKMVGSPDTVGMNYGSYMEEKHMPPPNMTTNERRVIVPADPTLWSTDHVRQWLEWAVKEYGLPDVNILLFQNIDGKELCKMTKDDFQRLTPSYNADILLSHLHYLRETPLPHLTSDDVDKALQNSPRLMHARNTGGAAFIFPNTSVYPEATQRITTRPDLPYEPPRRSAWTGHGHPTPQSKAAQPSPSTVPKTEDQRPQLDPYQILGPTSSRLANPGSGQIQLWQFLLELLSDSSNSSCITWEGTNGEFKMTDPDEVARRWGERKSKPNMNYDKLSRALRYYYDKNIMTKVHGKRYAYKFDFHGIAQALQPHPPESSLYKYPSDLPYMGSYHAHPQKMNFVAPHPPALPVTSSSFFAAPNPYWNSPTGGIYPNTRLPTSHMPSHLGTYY
Method in brief: as §1

ELF1 = ELF1 (Homo sapiens, UniProt P32519 1-619)
Method in brief: as §1

EHF = molecular target: T5, EHF (Homo sapiens, UniProt Q9NZC4 1-300)
T5 sequence: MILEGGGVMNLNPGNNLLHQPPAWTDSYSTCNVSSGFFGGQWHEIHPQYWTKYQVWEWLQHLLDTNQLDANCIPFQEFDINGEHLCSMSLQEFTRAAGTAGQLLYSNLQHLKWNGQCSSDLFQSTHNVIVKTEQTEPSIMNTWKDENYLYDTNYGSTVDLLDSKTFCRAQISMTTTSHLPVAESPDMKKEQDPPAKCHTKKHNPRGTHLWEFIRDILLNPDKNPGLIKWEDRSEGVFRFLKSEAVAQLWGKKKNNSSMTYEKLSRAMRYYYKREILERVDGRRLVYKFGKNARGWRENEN
Method in brief: as §1

SPI1 = SPI1 (Homo sapiens, UniProt P17947 1-270)
Method in brief: as §1

SPIB = SPIB (Homo sapiens, UniProt Q01892 1-262)
Method in brief: as §1

ELK3 = molecular target: T6, ELK3 (Homo sapiens, UniProt P41970 1-407)
T6 sequence: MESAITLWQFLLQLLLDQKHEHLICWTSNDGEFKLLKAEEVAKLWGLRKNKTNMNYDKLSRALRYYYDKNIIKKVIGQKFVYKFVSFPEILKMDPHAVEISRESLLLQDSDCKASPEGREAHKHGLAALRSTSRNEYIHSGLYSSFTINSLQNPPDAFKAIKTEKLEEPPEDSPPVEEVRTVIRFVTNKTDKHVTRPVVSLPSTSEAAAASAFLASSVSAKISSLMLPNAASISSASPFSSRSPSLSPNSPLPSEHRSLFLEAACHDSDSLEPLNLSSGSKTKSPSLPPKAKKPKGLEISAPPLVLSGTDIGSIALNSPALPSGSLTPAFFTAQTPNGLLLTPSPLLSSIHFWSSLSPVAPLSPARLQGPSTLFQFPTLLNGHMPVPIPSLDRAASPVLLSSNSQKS
Method in brief: as §1

Sequence of SPIB (Q01892 whole entry): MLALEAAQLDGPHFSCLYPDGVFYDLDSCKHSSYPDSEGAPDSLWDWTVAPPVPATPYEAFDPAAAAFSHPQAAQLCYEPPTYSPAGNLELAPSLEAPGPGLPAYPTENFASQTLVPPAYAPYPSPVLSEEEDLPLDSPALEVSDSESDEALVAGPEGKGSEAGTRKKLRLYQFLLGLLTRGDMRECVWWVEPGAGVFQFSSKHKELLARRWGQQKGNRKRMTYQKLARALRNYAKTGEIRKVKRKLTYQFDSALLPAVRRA
Sequence of ELF1 (P32519 whole entry): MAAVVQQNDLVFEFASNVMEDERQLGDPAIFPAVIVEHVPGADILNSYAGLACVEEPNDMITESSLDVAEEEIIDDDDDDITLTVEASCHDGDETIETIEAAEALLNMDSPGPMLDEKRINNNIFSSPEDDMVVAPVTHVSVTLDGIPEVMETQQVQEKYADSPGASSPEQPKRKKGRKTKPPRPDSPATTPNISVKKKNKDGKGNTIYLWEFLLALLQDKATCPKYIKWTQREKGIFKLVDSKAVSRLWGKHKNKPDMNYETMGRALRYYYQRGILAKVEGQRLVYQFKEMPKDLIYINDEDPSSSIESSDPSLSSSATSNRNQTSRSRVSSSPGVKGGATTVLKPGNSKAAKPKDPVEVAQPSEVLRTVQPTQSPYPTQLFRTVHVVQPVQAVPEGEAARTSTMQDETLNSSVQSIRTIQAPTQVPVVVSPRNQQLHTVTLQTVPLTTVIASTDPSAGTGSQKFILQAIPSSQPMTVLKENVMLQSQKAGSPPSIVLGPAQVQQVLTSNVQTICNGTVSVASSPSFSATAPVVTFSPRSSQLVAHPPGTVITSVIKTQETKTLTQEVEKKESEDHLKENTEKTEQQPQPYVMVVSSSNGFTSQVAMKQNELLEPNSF

Q: What does the source list for GCTAAA?
A: binding signal (FLI1): 1.06 fold enrichment (6-mer frequency, TF over GST control); binding signal (ELK1): 1.12 fold enrichment (6-mer frequency, TF over GST control); binding signal (GABPA): 1.07 fold enrichment (6-mer frequency, TF over GST control); binding signal (ERG): 1.07 fold enrichment (6-mer frequency, TF over GST control); binding signal (ELF1): 1.08 fold enrichment (6-mer frequency, TF over GST control); binding signal (EHF): 1.06 fold enrichment (6-mer frequency, TF over GST control); binding signal (SPI1): 1.16 fold enrichment (6-mer frequency, TF over GST control); binding signal (SPIB): 1.14 fold enrichment (6-mer frequency, TF over GST control); binding signal (ELK3): 1.04 fold enrichment (6-mer frequency, TF over GST control)
